The text below walks through data of PubChem BioAssay (EPA / NIEHS).

Activity calls are given as the source filed them. How the source made its calls: active means hit-call score of the fitted dose curve at least 0.9, where 1 is the maximum; inactive means score below 0.9.

A short description of the assay: Tanguay_ZF_120hpf_TCHR: Oregon State University Tanguay Lab 120 Hour Post-fertilization zebrafish Assay for Touch Responsive (AID 2284403). As for the experimental part:
Tanguay_ZF_120hpf is a whole embryo, multiplexed endpoint assay using zebrafish larvae exposed for 120 hours post fertilization on a 96-well plate.Tanguay_ZF_120hpf_TCHR is one of one assay component(s) measured or calculated from the Tanguay_ZF_120hpf assay. It is designed to make measurements of zebrafish development as detected with brightfield microscopy of developing zebrafish embryos.Data from the assay component Tanguay_ZF_120hpf_TCHR was analyzed into 1 assay endpoints. This assay endpoint, Tanguay_ZF_120hpf_TCHR, was analyzed in the positive analysis fitting direction relative to DMSO as the negative control and baseline of activity. Using a type of morphology reporter, gain-of-signal activity can be used to understand changes in developmentals as they relate to the whole embryo. To generalize the intended target to other relatable targets, this assay endpoint is annotated to the zebrafish development intended target family, where the subfamily is embryonic functional response.
Zebrafish husbandry: Tropical 5D wild-type adult zebrafish were housed in at an approximate density of 1000 per 100 gallon tank at the Sinnhuber Aquatic Research Laboratory, Oregon State University, Corvallis, OR. Each tank was kept at standard laboratory conditions of 28C on a 14-h light/10-h dark photoperiod in fish water consisting of reverse osmosis water supplemented with a commercially available salt (Instant Ocean). Spawning funnels were placed into the tanks the night prior, and embryos were collected and staged. To increase bioavailability, the chorion was enzymatically removed using pronase (63.6mg/ml, >/= 3.5U/mg, Sigma-Aldrich: P5147) at 4 hours post fertilization (hpf) using a custom automated dechorionator.Chemical exposures: Six hpf dechorionated embryos were placed 1 embryo per well in a 96-well plate prefilled with 90 ul of EM using automated embryo placement systems (AEPS). Ten microliters of each row of dilution plate 2 was added to 2 exposure plates. The final DMSO concentration used was 0.64% (vol/vol). Thirty-two embryos were also exposed to 5uM trimethyltin chloride (positive control). Plates were sealed to prevent evaporation and foil covered to reduce light exposure and kept in a 28C incubator. Embryos were statically exposed until 120 hpf. At 24 hpf, embryos were assessed for photomotor response using a custom photomotor response analysis tool (PRAT) and for developmental toxicity endpoints (MO24: mortality at 24 hpf, DP: developmental progression, SM: spontaneous movement, and NC: notochord distortion). At 120 hpf, locomotor activity was measured using Viewpoint Zebralab and assessed for 13 endpoints. Zebrafish acquisition and analysis program (ZAAP), a custom program designed to inventory, acquire, and manage zebrafish data, was used to collect developmental endpoints as either present or absent (i.e., binary responses were recorded). If mortality occurred for an embryo (at either 24 or 120 hpf), the non-mortality endpoints were not measured.
`O=C(O)C=CC(F)(C(F)(F)F)C(F)(F)F`: the result was inactive.
In the case of `C=CC(=O)OCC(F)(F)C(F)F` it was “inactive”.
As for `OCC(F)(F)OC(F)(F)C(F)(F)OC(F)(F)C(F)(F)OC(F)(F)CO`, the result was inactive.
Next, `FC(F)(F)C(F)(C(F)(F)F)C(F)(F)C(F)(F)CC1CO1` (centres undefined): “inactive”; `CC(O)C(F)(F)C(F)(F)F` (centres undefined): “inactive”.
As for `O=C(O)C(F)(OC(F)(F)C(F)(F)C(F)(F)F)C(F)(F)F` (centres undefined), the result was inactive.
With `NC(=O)C(F)(F)C(F)(F)F`, the compound was called inactive.
On to `OCC(F)(F)OC(F)(F)C(F)(F)OC(F)(F)C(F)(F)OC(F)(F)F`, for which the call was inactive.
As to `O=C(O)C(F)(F)OC(F)(F)C(F)(F)OC(F)(F)C(=O)O`, the call was inactive.
For `O=C(O)C(F)(F)OC(F)(F)C(F)(F)OC(F)(F)F`, the compound was called inactive.
As to `OCC(F)(F)OC(F)(F)C(F)(F)OC(F)(F)CO`, the compound was classed as inactive.
Next, `O=S(=O)(F)C(F)(F)C(F)(F)C(F)(F)C(F)(F)C(F)(F)C(F)(F)C(F)(F)C(F)(F)F`: “inactive”; `O=C(O)C(F)(F)C(F)(F)C(=O)O`: “inactive”; `COC(=O)C(F)(F)C(F)(F)OC(F)(C(F)(F)F)C(F)(F)OC(F)=C(F)F` (centres undefined): “inactive”.
